Screens deposited in PubChem by National Center for Advancing Translational Sciences (NCATS).
In the library only some 3.8% were active in any assay of this set; here they are far more common.
ATXN viability – reduces viability in counter-screen for ATXN expression inhibitors. S2 cells (HEK-293 line with an ATXN2-luciferase reporter) viability, CellTiter-Fluor protease fluorescence, 24 h. Potency, µM (doses to about 56.7 µM), hits mostly cytotoxic. 400,000 tested, 0.49% active; note: nearly all actives have a fitted effect of over 40% in size
HepG2 tox-1 – kills HepG2 cells in TGF-b inhibitor counter-screen; HepG2 CAGA-GFP viability, ATP luminescence, 18 h; Potency, µM (highest dose often 46.1 µM), inactives show at the top dose activity change, negative = cytotoxicity, usual class: cytotoxic; 410,000 tested, 0.76% active; AID 588856
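HepG2 CAGA-GFP cells (1000/well, DMEM with 1% FBS) received compound, then TGF-beta at 500 pg/mL final, and were incubated 18 hours at 37 degrees C. Viability was read by CellTiter-Glo luminescence. Media-only wells were set as complete cell-killing and DMSO as no toxicity.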
TGFb SMAD3 inh – blocks TGF-b signaling. HepG2 CAGA-GFP TGF-b/SMAD3 reporter, GFP fluorescence, 18 h; TGF-beta stimulated, 500 pg/mL final. Potency, µM (doses to about 46.1 µM), for inactives: at the top dose activity, negative = inhibition, most hits filed as inhibitors. 410,000 tested, 1.2% active; note: % is set by controls: 0 for no effect and ±100 for the full control effect; nearly all actives have a fitted effect of over 65% in size
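Inhibition of TGF-beta-driven CAGA-GFP reporter expression in HEPG2 cells is measured by cellular GFP fluorescence after 18 h stimulation with 500 pg/mL recombinant TGF-beta in 1% FBS medium at 37 degrees C.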
A549 viability – kills or reduces viability of A549 cells in Nrf2 counter-screen; A549 ARE-Fluc cells, CellTiter-Fluor viability, 18-24 h; Potency, µM (series often up to 46 µM), for the others: at the top dose activity change, negative = cytotoxicity, usual class: inhibitors; 390,000 tested, 0.16% active; note: % is set by controls: 0 for no effect and ±100 for the full control effect
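A549 ARE-Fluc cells in 5% FBS OPTI-MEM, 5000 cells/well, rested 2 h then exposed to compounds in concentration-response for 18-24 h at 37 °C. Viability by CellTiter-Fluor fluorescence (Ex 405/Em 525) after 30 min; luciferase luminescence (BugLite, 15 min, RT) read afterwards.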
ATXN2 expr inh – ATXN2 expression inhibition; 360,000 tested, 0.72% active; Potency, µM (series often up to 57 µM), for inactives: top-dose activity change, negative = inhibition, usual class: inhibitors; AID 1745845; HEK-293 ATXN2-luciferase reporter, luminescence, 24 h; note: % is set by controls: 0 for no effect and ±100 for the full control effect; nearly all actives have a fitted effect of over 55% in size
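qHTS (up to 57 uM final) was run with 24 h compound exposure of reporter cells at 37 °C. Each well was multiplexed: SteadyGlo luminescence measured ATXN2-luciferase expression after a fluorogenic Gly-Phe-AFC viability readout (25 uM final).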
Nrf2 block – inhibitors of Nrf2 signaling | Potency, µM (titrated, usually from 46 µM), for the others: top-dose activity change, negative = inhibition, actives largely listed as inhibitors | AID 504444 | A549 ARE-Fluc reporter, luciferase luminescence, 18-24 h | 360,000 tested, 2.1% active; note: % is set by controls: 0 for no effect and ±100 for the full control effect; nearly all actives have a fitted effect of over 60% in size
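In this cell-based qHTS, ARE-driven firefly luciferase in A549 cells reports Nrf2 activity; the luminescent signal after BugLite lysis is the measured value, with a prior CellTiter-Fluor read for cell health.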
TGFb CAGA inh – confirmation of TGF-b signaling inhibitors in HepG2 reporter cells; shares compounds with TGFb SMAD3 inh; HepG2 CAGA-GFP TGF-b reporter, GFP fluorescence, 18 h; cells stimulated with TGF-beta, 500 pg/mL; Potency, µM (top dose mostly 46.1 µM), inactives show at the top dose activity, negative = inhibition, usual class: inhibitors; 1,600 tested, 63% active; note: % is set by controls: 0 for no effect and ±100 for the full control effect; nearly all actives have a fitted effect of over 65% in size
HepG2 tox-2 – counter-screen for TGF-b inhibitors: cytotoxicity in HepG2 cells. shares compounds with TGFb SMAD3 inh. HepG2 CAGA-GFP viability, ATP luminescence, 18 h; cells stimulated with TGF-beta, 500 pg/mL. Potency, µM (highest dose often 46.1 µM), inactives show at the highest dose activity, negative = cytotoxicity, usual class: inhibitors. 1,600 tested, 27% active; note: % is set by controls: 0 for no effect and ±100 for the full control effect; nearly all actives have a fitted effect of over 70% in size
CCL64 TGFb inh – blocks TGF-b signaling in CCL64 reporter cells; shares compounds with TGFb SMAD3 inh; CCL64 CAGA-GFP reporter, TGF-b stimulated, GFP fluorescence, 18 h; Potency, µM (doses to about 46.1 µM), for the others: at the highest dose activity, negative = inhibition, most hits filed as inhibitors; 1,600 tested, 41% active; AID 720536; note: nearly all actives have a fitted effect of over 65% in size
COP TGFb inh – blocks TGF-b signaling in HepG2 COP reporter; shares compounds with TGFb SMAD3 inh; HepG2 COP-GFP TGF-b reporter, GFP fluorescence, 18 h; cells stimulated by added recombinant TGF-beta; Potency, µM (highest dose often 46.1 µM), for inactives: at the top dose activity, negative = inhibition, usual class: inhibitors; 1,600 tested, 3% active; AID 720537; note: nearly all actives have a fitted effect of over 70% in size
Starred values were filed as active, the others as inactive; i = inactive; u = inconclusive; x = not tested or not shown. Calls come from the whole dose curve; as a rule, active = well fitted curve in the direction sought with a large enough effect; inconclusive = small, poorly fitted or top-dose-only effect, or another doubt; inactive = no such curve, though single readings can be large; an effect the other way counts as inactive or inconclusive. Potency is the fitted concentration of half-maximal effect.

SMILES	ATXN viability	HepG2 tox-1	TGFb SMAD3 inh	A549 viability	ATXN2 expr inh	Nrf2 block	TGFb CAGA inh	HepG2 tox-2	CCL64 TGFb inh	COP TGFb inh
CC1=C(C(=O)N(C(C)C)C(C)C)CC(CC(=O)NCCc2ccccn2)C(=O)N1Cc1ccc(C(C)(C)C)cc1 (stereo not given)	u	-67.5%	8.91µM*	x	-20.2%	x	-20.8%	-12.8%	u	10.8%
COc1cc(C)nc(NCc2ccccc2)n1	i	-27.5%	0.5%	-2.4%	u	16.7%	x	x	x	x
COc1ccc(-c2cccc(-c3cc(=O)oc4cc(OC)cc(OC)c34)c2)cc1	i	3.2%	1.41µM*	-3.3%	5.8%	u	1.64µM*	-0.5%	1.46µM*	-24.9%
CC(=O)Nc1ccc(SC[C@H](Cc2ccccc2)N2CC[C@@H](O)CCC2=O)cc1	i	4.4%	-7.7%	4.6%	7.8%	5.7%	x	x	x	x
NC(=NCCc1ccccc1)NS(=O)(=O)c1ccccc1F	i	2.5%	-2.8%	-1.3%	x	-0.3%	x	x	x	x
Cn1cnc([N+](=O)[O-])c1Sc1nc(N)nc2c1ncn2C1OC(CO)C(O)C1O (stereo not given)	u	-45.6%	2µM*	u	-33.2%	u	2.91µM*	0.92µM*	3.1%	65.0%
CCc1ccc(C2c3[nH]c4ccccc4c3CCN2C(=O)c2cc(C)nn2C)cc1 (stereo not given)	i	-19.0%	u	-18.6%	-22.7%	18.2%	x	x	x	x
COc1ccccc1NC(=O)CSc1ccc(-c2sc(C)nc2C)nn1	x	-25.2%	0.0%	-0.3%	x	x	x	x	x	x
COc1ccc(S(=O)(=O)N2CCCCCC2)cc1C(=O)N(C)Cc1ccc(Cl)cc1Cl	u	0.3%	15.8µM*	-30.0%	u	u	18.4µM*	-19.5%	u	31.3%
O=C(CSc1nc(N2CCCCC2)nc(N2CCCCC2)n1)N1CCN(c2ccccc2)CC1	i	4.1%	6.31µM*	u	-11.1%	u	16.4µM*	-8.4%	u	4.2%
COc1ccc(-c2cc3nc(NCC4CCCCC4)n(C)c(=O)c3s2)cc1OC	u	-28.5%	10µM*	x	u	x	u	u	u	64.9%
CC(CC(=O)N1CCN(c2ccccc2)CC1)S(=O)(=O)c1ccc2c(c1)NC(=O)CO2 (stereo not given)	i	-20.8%	-28.4%	0.6%	u	u	x	x	x	x
COc1ccc(C(=O)O)cc1NC(=S)NC(=O)C(c1ccccc1)c1ccccc1	i	4.9%	4.6%	-0.3%	1.6%	2.6%	x	x	x	x
CCOC(=O)c1c(-c2cccs2)csc1N	i	-17.4%	u	-4.3%	4.0%	-11.0%	-7.6%	-2.3%	4.7%	-0.1%
COc1ccc(/C=C/C(=O)OCC(=O)Nc2ccc(Cl)c(S(=O)(=O)N(C)C)c2)cc1OC	i	1.0%	0.6%	-1.1%	-3.5%	0.5%	x	x	x	x
CCn1c(COc2ccccc2C)nnc1SCC(=O)OC	u	7.3%	-10.0%	-1.6%	2.3%	7.8%	x	x	x	x
COC(=O)c1c(OCc2ccccn2)cc(=O)n2c1CCN(Cc1cccc(C(F)(F)F)c1)CC2	i	x	x	x	x	x	x	x	x	x
COC(=O)c1cccc(C(=O)NCc2nc(-c3ccccc3NC(C)=O)oc2C)c1	i	x	x	x	x	x	x	x	x	x
CC1=C(C(=O)N(C(C)C)C(C)C)CC(CC(=O)NCc2cccc3ccccc23)C(=O)N1Cc1ccc(C(C)(C)C)cc1 (stereo not given)	u	-7.7%	7.94µM*	x	u	x	16.4µM*	u	u	30.1%
COc1ccc(CNc2cccc3[nH]c(C(F)(F)F)nc23)cc1OC	x	-30.6%	5.62µM*	-10.5%	x	u	u	-3.6%	-20.9%	-9.2%
O=C(c1ccc(COc2ccccc2Br)o1)N1CCN(c2ccccn2)CC1	x	-16.8%	26.7%	-6.0%	x	u	x	x	x	x
COc1ccc(C(=O)c2[nH]c(N)c(C(=O)NCCc3c[nH]c4ccccc34)c2-c2ccc(Br)cc2)cc1	i	x	x	x	-6.3%	x	x	x	x	x
CC1CCc2[nH]c3ccc(C(=O)N4CCCC(C(F)(F)F)C4)cc3c2C1 (stereo not given)	i	7.7%	14.1µM*	-14.5%	5.6%	u	u	u	20.6µM*	58.4%
COc1ccc(C2/C=C\CN(C(=O)C3CC3)[C@H](Cc3ccccc3)C(=O)N2Cc2ccc(F)cc2)cc1 (stereo not given in full)	u	-5.3%	10µM*	-7.8%	0.0%	u	u	-24.8%	u	35.3%
CCOc1ccc(C(CN2CCOCC2)C(C)=O)cc1OC (stereo not given)	i	-102.2%	2.51µM*	x	u	x	u	16.4µM*	16.4µM*	u
O=C(C1CCC1)N1CCN(c2ccnc3cc(Cl)ccc23)CC1	u	-25.4%	-10.9%	1.4%	x	-25.6%	x	x	x	x
